The values below come from PubChem BioAssay.

The subject of experiment [1] is Wnt5a (protein binding on small-molecule microarray). The experiment can be described thus: small molecules binding Wnt5a protein – biophysical, small-molecule microarray, 635/667 nm fluorescence, primary screen (AID 1142).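 Note: fluorescence read at 667 nm with signal to noise per printed feature.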 To be noted: 635 nm fluorescence, higher = more signal.
Experiment [2] can be described thus: ATP-based viability of Huh7 replicon cells – cell-based, CellTiter-Glo luminescence, basal, 48 h, cytotoxicity control for HCV replication inhibitor project, primary screen (AID 1143).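 Note: Huh7 hepatoma cells carrying a hepatitis C replication reporter with no stimulus; test concentration not given here.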 The settings on record: higher = more signal, called active from +8 up or from −8 down. A general note: Replicon systems follow genome replication, usually without infectious particles.

Experiment [3] in a line: basal CRE-LacZ reporter activity in PC12 – cell-based, unstimulated, primary screen (AID 1145). The settings on record: no forskolin, luminescence, 4.5 h, higher = more signal, called active from +8 up or from −8 down.
Experiment [4] is described as follows: forskolin-driven CRE-LacZ activity in PC12 – cell-based, CRE-LacZ reporter, forskolin-stimulated, primary screen (AID 1146).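 Note: PC12 cells with 6xCRE LacZ reporter stimulated by forskolin 10 µM; beta-galactosidase reporter signal reflecting CREB driven transcription.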 The settings on record: luminescence, 4.5 h, higher = more signal, called active from +8 up or from −8 down.
In experiment [5] the target is Streptavidin (Streptomyces avidinii) (UniProt P22629). The experiment can be described thus: compounds binding control protein streptavidin – biophysical, small-molecule microarray, 635/667 nm fluorescence, artefact control for SMM compound annotation, primary screen (AID 1147).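 Note: signal reflects streptavidin binding to arrayed compounds as a control protein.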 The settings on record: higher = more signal.
Streptavidin (Streptomyces avidinii), sequence (P22629 whole entry, looked up): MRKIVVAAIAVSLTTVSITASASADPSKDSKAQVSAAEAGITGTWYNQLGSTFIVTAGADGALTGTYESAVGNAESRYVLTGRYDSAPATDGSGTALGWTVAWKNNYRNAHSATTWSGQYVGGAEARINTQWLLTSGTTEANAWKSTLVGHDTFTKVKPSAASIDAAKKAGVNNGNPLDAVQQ
Experiment [6] can be described thus: probe aInhba binding on compound microarray – biochemical, small-molecule microarray, 635/667 nm fluorescence, primary screen (AID 1148).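 Note: score merges 667nm spot fluorescence with signal-to-noise for antibody binding to printed compounds.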 The settings on record: higher = more signal.
In experiment [7] the target is Torsin-1A (Homo sapiens) (UniProt O14656). The experiment can be described thus: TOR1A wild-type binding on microarray – cell lysate, small-molecule microarray, lysate, 635/667 nm, primary screen (AID 1149). The settings on record: COS7 hTOR1A-WT lysate, 635 nm fluorescence, higher = more signal.
Torsin-1A (Homo sapiens), sequence (O14656 whole entry, looked up): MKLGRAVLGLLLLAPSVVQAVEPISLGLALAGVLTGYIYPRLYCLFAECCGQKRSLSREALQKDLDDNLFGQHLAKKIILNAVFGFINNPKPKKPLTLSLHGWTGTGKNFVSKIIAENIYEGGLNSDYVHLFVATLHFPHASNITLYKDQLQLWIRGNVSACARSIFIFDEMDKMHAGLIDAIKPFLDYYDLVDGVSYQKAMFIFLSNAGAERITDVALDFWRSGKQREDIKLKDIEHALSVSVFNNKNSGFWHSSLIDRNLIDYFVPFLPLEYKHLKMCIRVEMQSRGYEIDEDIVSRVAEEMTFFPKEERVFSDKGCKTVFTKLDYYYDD
Experiment [8] shares this target. The experiment can be described thus: torsin A mutant lysate binding on microarrays – cell lysate, small-molecule microarray, COS7 lysate, 635/667 nm fluorescence, primary screen (AID 1150).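 Note: score pools 667 nm emission and signal to noise measuring lysate protein binding.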 The settings on record: COS7 hTOR1A mutant lysate, 635 nm fluorescence, higher = more signal.
Experiment [9] relates to Sonic hedgehog protein (Shh). The experiment can be described thus: Sonic hedgehog microarray binding compounds – biochemical, small-molecule microarray, 635/667 nm fluorescence, primary screen (AID 1151).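 Note: Shh protein binding to compounds spotted on small-molecule microarray slides; score combines spot fluorescence intensity with signal-to-noise across triplicate slides.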 To be noted: 635 nm fluorescence, higher = more signal.
Experiment [10] can be described thus: optical density shifts of acrAB sulA E. coli – strain DRC41, OD650, 48 h, E. coli filamentation inducer project, primary screen (AID 1152).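 Note: E. coli MC1000 strain DRC41 lacking acrAB efflux pump and sulA.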 The settings on record: higher = more signal, called active from +8 up or from −8 down.
A short description of experiment [11]: probe aLefty1 binding on compound microarray – biochemical, small-molecule microarray, 635/667 nm fluorescence, primary screen (AID 1153).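 Note: score merges spot fluorescence with signal-to-noise ratio from the scanned slide images.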 The settings on record: higher = more signal.
Experiment [12] in a line: plasmodial surface anion channel blockers, osmotic lysis – cell-based, P. falciparum Indochina, OD700, 1 h, primary screen (AID 1154). To be noted: P. falciparum Indochina infected RBC osmotic lysis, higher = more signal, called active from +8 up or from −8 down.
The nature of experiment [13]: plasmodial surface anion channel blockers, osmotic lysis – cell-based, P. falciparum Indochina, OD700, 2 h, primary screen (AID 1155).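 Note: lysis reports solute entry through the parasite surface anion channel PSAC.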 To be noted: P. falciparum Indochina infected erythrocytes, higher = more signal, called active from +8 up or from −8 down.
Experiment [14] can be described thus: changes in parasitized red cell lysis, either direction – P. falciparum Indochina, OD700, 3 h, PSAC antagonist project, primary screen (AID 1156). To be noted: P. falciparum-infected erythrocytes, osmotic lysis, higher = more signal, called active from +8 up or from −8 down.
A short description of experiment [15]: plasmodial surface anion channel blockers, osmotic lysis – cell-based, P. falciparum Indochina, OD700, 18 h, primary screen (AID 1157). To be noted: P. falciparum Indochina infected erythrocytes, osmotic lysis OD700, 18 h; higher = more signal, called active from +8 up or from −8 down.
Experiment [16] can be described thus: S6 kinase pathway phospho-S6 level changes – cell-based, A549, cytoblot, luminescence, serum-stimulated, primary screen (AID 1158).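 Note: serum-stimulated A549 lung adenocarcinoma cells; signal is phosphorylated S6 detected by cytoblot immunostaining with HRP secondary.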 The settings on record: 5 h, higher = more signal.
Experiment [17] has as its target NADPH oxidase 2 (Homo sapiens) (UniProt P04839). The experiment can be described thus: compounds shifting NOX2 Amplex Red fluorescence – cell-based, HEK293-NOX2, PMA-stimulated, NOX inhibitor project, primary screen (AID 1159). Note: test concentration not given here. The settings on record: 45 min, higher = more signal, called active from +8 up or from −8 down.
The target of experiment [18] is NADPH oxidase 4 (Homo sapiens) (UniProt Q9NPH5). The experiment can be described thus: compounds shifting NOX4 Amplex Red fluorescence – cell-based, HEK293-NOX4, tetracycline-induced, NOX inhibitor project, primary screen (AID 1160). The settings on record: HEK293-NOX4, Amplex Red H2O2 fluorescence, 45 min; higher = more signal, called active from +8 up or from −8 down.
NADPH oxidase 4 (Homo sapiens), sequence (Q9NPH5 whole entry, looked up): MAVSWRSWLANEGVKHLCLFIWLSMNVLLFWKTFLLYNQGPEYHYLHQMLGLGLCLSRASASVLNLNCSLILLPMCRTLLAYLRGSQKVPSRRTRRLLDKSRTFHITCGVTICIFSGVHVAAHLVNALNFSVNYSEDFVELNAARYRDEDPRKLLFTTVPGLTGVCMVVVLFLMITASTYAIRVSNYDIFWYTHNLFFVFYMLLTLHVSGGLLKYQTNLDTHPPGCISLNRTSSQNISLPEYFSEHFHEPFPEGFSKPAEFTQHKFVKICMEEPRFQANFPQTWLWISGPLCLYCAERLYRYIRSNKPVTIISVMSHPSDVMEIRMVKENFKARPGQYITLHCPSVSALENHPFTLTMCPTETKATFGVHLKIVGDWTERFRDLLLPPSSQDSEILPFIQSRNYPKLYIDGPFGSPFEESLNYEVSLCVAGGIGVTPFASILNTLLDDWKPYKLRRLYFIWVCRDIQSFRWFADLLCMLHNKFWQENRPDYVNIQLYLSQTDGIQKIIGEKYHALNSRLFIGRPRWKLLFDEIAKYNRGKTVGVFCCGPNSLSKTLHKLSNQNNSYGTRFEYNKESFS

The target of experiment [19] is NADPH oxidase 5 (Homo sapiens) (UniProt Q96PH1). The experiment can be described thus: compounds shifting NOX5 Amplex Red fluorescence – cell-based, HEK293-NOX5, NOX inhibitor project, primary screen (AID 1161). The settings on record: HEK293-NOX5, ionomycin, 45 min, higher = more signal.
NADPH oxidase 5 (Homo sapiens), sequence (Q96PH1 whole entry, looked up): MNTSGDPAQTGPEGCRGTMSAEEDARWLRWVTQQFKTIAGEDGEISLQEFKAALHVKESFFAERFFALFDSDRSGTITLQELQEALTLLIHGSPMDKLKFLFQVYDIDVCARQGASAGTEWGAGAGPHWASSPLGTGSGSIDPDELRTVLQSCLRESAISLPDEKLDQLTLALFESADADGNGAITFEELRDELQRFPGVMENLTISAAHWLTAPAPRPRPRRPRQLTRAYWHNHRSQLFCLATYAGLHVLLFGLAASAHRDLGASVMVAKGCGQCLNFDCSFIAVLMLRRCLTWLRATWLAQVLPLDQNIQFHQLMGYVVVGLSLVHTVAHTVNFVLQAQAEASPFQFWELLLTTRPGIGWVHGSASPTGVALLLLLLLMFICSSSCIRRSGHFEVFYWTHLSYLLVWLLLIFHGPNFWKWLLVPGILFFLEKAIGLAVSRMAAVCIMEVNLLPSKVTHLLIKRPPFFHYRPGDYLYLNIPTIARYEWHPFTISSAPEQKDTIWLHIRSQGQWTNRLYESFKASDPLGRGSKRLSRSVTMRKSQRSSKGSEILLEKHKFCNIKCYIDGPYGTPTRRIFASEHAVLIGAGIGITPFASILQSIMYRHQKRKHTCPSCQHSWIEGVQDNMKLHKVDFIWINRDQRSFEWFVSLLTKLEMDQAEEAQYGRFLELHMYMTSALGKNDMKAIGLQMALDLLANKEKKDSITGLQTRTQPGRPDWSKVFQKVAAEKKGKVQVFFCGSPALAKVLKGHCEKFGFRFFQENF
Experiment [20] is described as follows: compound effects on lung adenocarcinoma cell viability – A549, calcein-AM fluorescence, 48 h, basal, profiling panel (AID 1162). Note: test concentration not given here. The settings on record: higher = more signal.

The source made the active and inactive calls.

NADPH oxidase 2 (Homo sapiens), sequence (P04839 whole entry, looked up): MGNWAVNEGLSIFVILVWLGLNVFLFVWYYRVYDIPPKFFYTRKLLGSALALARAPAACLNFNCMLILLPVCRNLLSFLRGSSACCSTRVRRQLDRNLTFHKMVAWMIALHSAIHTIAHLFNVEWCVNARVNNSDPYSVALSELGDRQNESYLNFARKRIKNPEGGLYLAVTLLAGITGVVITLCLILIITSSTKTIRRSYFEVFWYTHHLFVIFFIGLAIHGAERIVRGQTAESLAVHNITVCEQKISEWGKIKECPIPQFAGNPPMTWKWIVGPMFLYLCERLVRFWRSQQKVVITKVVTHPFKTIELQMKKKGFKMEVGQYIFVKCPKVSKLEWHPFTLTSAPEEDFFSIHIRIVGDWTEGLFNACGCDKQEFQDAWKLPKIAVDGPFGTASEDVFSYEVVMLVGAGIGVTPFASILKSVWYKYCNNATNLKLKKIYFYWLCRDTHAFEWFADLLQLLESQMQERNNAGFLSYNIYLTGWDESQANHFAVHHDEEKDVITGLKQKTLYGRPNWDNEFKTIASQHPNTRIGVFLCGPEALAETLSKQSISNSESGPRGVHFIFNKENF

For the compound `COCCCNC(=O)[C@@]1(C)c2ccccc2C(=O)N(Cc2cc(F)cc(C(F)(F)F)c2)[C@H]1c1ccc(CO)cc1`, the composite z-score in [1] was -0.0509; in experiment [5], -0.624; in experiment [6], -0.38; in the experiment with Torsin-1A (Homo sapiens) [7], 0.891; with Torsin-1A (Homo sapiens) [8] it was -0.439; in experiment [9], -1.16. This compound returned a composite z-score in experiment [11] of -0.279. Besides, the z-score in [2] was -0.914 (inactive); in experiment [3], -0.0512 (inactive); in experiment [4], -0.883 (inactive); in [10] it was 1.7 (inactive); in [12], 1.13 (inactive); in experiment [13], 0.459 (inactive). The z-score was 0.0539 (inactive) in experiment [14]; 0.0567 (inactive) in experiment [15]; 0.0396 in experiment [16]; 0.184 (inactive) in experiment [17]; -1.4 (inactive) in experiment [18]; 0.42 in experiment [19]. Moreover, the z-score in experiment [20] was -0.0292.

`C=CCC(OC(C)=O)[C@@H]1[C@@H](N(Cc2ccc(-c3cccc(C(F)(F)F)c3)o2)C(=O)c2ccc(-c3ccccc3)cc2)c2cc(OCCCO)ccc2N1C(=O)Cc1ccc(OC)cc1` (stereo not given in full): the composite z-score in [1] was 0.0578; in [5], -0.152; in [6], -0.273; in the experiment with Torsin-1A (Homo sapiens) [7] it was -0.267; with Torsin-1A (Homo sapiens) [8], 0.0992; in experiment [9], 0.214. For the same compound, the composite z-score in experiment [11] was -0.0501. For the same compound, the z-score in experiment [2] is -1.84 (inactive); in experiment [3], 1.38 (inactive); in [4], -0.0892 (inactive); in experiment [10], 1.73 (inactive); in experiment [12], 0.963 (inactive); in experiment [13], 0.485 (inactive). The z-score was 0.218 (inactive) in experiment [14]; -0.0843 (inactive) in experiment [15]; 0.509 in experiment [16]; 0.964 (inactive) in experiment [17]; 1.06 (inactive) in experiment [18]; 2.21 in [19]. The z-score in experiment [20] was 0.161.

Turning to `COCCOC(=O)N1C(=O)[C@@]2(c3cc(C#CC4(O)CCCCCC4)ccc31)[C@H](C(=O)NC[C@H](O)c1ccccc1)[C@H]1C(=O)O[C@H](c3ccccc3)[C@H](c3ccccc3)N1[C@@H]2c1ccccc1OCCO`, the composite z-score in experiment [1] was determined as 0.393; in experiment [5], 0.637; in [6] it was 0.0393; with Torsin-1A (Homo sapiens) [7], 0.821; in the experiment with Torsin-1A (Homo sapiens) [8], 0.709; in experiment [9], 1.9. In experiment [11], this compound came in with a composite z-score of 0.223. Further, the z-score in experiment [2] is -5.32 (inactive); in experiment [3] it was -0.203 (inactive); in experiment [4] it was -0.464 (inactive); in experiment [10] it was 1.5 (inactive); in experiment [12] it was 2.13 (inactive); in [13], 1.55 (inactive). Moreover, the z-score is -0.535 (inactive) in [14]; 0.922 (inactive) in [15]; 0.632 in [16]; 1.82 (inactive) in experiment [17]; -0.729 (inactive) in experiment [18]; 0.85 in experiment [19]. In addition, in [20], the z-score was 0.463.

Regarding `COC(=O)c1c(CC[C@@H](CO)NC(=O)Nc2ccc(OC)cc2)oc(C(=O)Cc2ccccc2)c1C(=O)OC`, the composite z-score in experiment [1] is 0.0603; in [5] it was 0.652; in [6], -0.0531; with Torsin-1A (Homo sapiens) [7], 0.462; with Torsin-1A (Homo sapiens) [8], 0.943; in experiment [9], 0.97. This compound also registered a composite z-score in experiment [11] of -0.147. Besides, the z-score in experiment [2] was 0.566 (inactive); in experiment [3], 9.58 (active); in [4], -0.453 (inactive); in [10], 1.7 (inactive); in [12] it was 3.06 (inactive); in experiment [13], 1.01 (inactive). In addition, the z-score in experiment [14] was 0.681 (inactive); in experiment [15], 0.458 (inactive); in [16], -0.0632; in experiment [17], 1.31 (inactive); in experiment [18] it was 0.649 (inactive); in experiment [19] it was -2.22. Moreover, in experiment [20], the z-score is -1.27.

For `O=C(NC1CC1)[C@@H]1c2ccccc2C(=O)N(Cc2ccccc2C(F)(F)F)[C@H]1c1ccc(CO)cc1`, the composite z-score was 0.312 in experiment [1]; -0.47 in experiment [5]; 0.0439 in [6]; 0.504 with Torsin-1A (Homo sapiens) [7]; 0.723 in the experiment with Torsin-1A (Homo sapiens) [8]; 0.732 in experiment [9]. In addition, the composite z-score in [11] came to 0.106. Further, the z-score in experiment [2] was -0.568 (inactive); in experiment [3] it was -0.0512 (inactive); in experiment [4], -1.37 (inactive); in experiment [10], 1.48 (inactive); in experiment [12], 2.17 (inactive); in experiment [13], 0.721 (inactive). In addition, the z-score is -0.335 (inactive) in experiment [14]; 0.106 (inactive) in experiment [15]; 0.152 in experiment [16]; 0.583 (inactive) in experiment [17]; 0.647 (inactive) in experiment [18]; 1.26 in experiment [19]. In addition, the z-score in experiment [20] is 1.88.
